This passage reports inhibition results from PubChem BioAssay.

As a reminder, the inhibition is the relative decrease from the control value, in per cent.

Molecules are shown by their SMILES.

This assay can be described thus: inhibitors of PAF-induced NFkB signaling in CF airway cells, dose response, cell-based, uHTS hits, panel, cytotoxicity readout (AID 624344). Conditions: CF bronchial epithelial cells, PAF-induced NFkB reporter inhibition, with PAF, run 2; at 79 µM (top of the series) unless noted.
Consider `Nc1nc(N)nc(-c2ccc(Cl)c(Cl)c2)n1`, for which the inhibition came out at 101%.
Regarding `Cc1cccc(CS(=O)(=O)c2ncc(Cl)c(C(=O)NCc3ccccc3)n2)c1`, the inhibition was determined as 88.2%.
For the compound `Cc1ccc(C(C(=O)NCc2ccccc2)N(Cc2cccs2)C(=O)c2ccc3c(c2)OCCO3)cc1` (stereo not given), the inhibition is 98.3%.
On to `Cc1ccc(S(=O)(=O)Nc2cccc3cccnc23)c([N+](=O)[O-])c1`, for which the inhibition came to 94.2% [at 39.5 µM].
With `c1csc(Cc2nn3c(-c4ccncc4)nnc3s2)c1` the figure was 102%; with `COc1ccc(/C=N/Nc2nc(-c3cccnc3)nc3ccccc23)cc1OC`, 96.6%; with `COc1ccc2cc3c(N)nn(C(=O)Cc4ccccc4OC)c3nc2c1`, 100%.
As to `CC(=O)c1ccc(-c2cnc3c(NC=O)cc(-c4ccc(C(=O)NC5CC5)cc4)cn23)cc1`, the inhibition is 104%.
For `CC(=O)c1c(O)cc2c3c1OC(C)(C)C1CCC(C)(CC31)O2` (stereo not given) the value was 99%; for `COc1ccccc1/C=C/C(=O)c1c2c(c(C)[nH]c1=O)CCCC2`, 96%.
Turning to `Cc1cccc(NC(=O)c2nc[nH]c2C(=O)NCCCNC(=O)c2[nH]cnc2C(=O)Nc2cccc(C)c2)c1`, the inhibition is 75.5%.
For `O=S(=O)(Nc1nc2ccccc2nc1N1CCN(c2ccccc2F)CC1)c1ccc(Cl)cc1` the value was 111%; for `COc1cccc(-c2ccc3ncnc(NCc4ccc5c(c4)OCO5)c3c2)c1`, 113%; for `COc1ccc(NC(=O)Nc2nnc(-c3ccncc3)s2)cc1`, 68.6%.
As for `Cc1ccc2occ(/C=N/NC(=O)c3ccccc3Br)c(=O)c2c1`, the inhibition was 114%.
Consider `O=C(NCCN1CCN(c2ccccc2)CC1)c1cccc(Br)c1`, for which the inhibition was 73.9%.
With `COc1ccc(-c2cnc3c(NC=O)cc(-c4ccccc4OC)cn23)cc1OC` the figure was 102%; with `Oc1ccc(Nc2ncnc3scc(-c4ccccc4)c23)cc1`, 41%; with `Cc1c(NC(=O)c2cc(-c3cccs3)nc3ccccc23)c(=O)n(-c2ccccc2)n1C`, 103%.
In the case of `O=C(CC12CC3CC(CC(C3)C1)C2)Nc1nncs1`, the inhibition was 100%.
As to `COc1ccc(OC)c(-c2nnc3n2N=C(c2ccc(OC)c(OC4CCCC4)c2)CS3)c1`, the inhibition worked out at 110%.
`COc1ccc2cc3c(N)nn(C(=O)c4ccc(F)cc4)c3nc2c1`: the inhibition came to 96.1%.
Regarding `CCC(=NCCc1c(C)[nH]c2ccc(C)cc12)C1=C(O)CC(c2ccccc2)CC1=O` (stereo not given), the inhibition was determined as 92%.
For `O=C(CCS(=O)(=O)c1ccccc1)N(CCCN1CCOCC1)c1nc2c(F)cccc2s1`, the inhibition amounted to 95.9%.
As to `CC(=O)Oc1c(Cl)cc(N(C(C)=O)S(=O)(=O)c2ccccc2)c2ccccc12`, the inhibition turned out to be 108%.
As for `c1ccc2c(c1)Nc1ccncc1S2`, the inhibition stood at 106%.
As for `COc1cccc(-c2ccc3ncnc(NCc4cc(C)cs4)c3c2)c1`, the inhibition came to 116%.
`O=[N+]([O-])c1cc([N+](=O)[O-])c2oc(-c3ccccc3)c(Br)c2c1O`: the inhibition was determined as 107%.
With `CC(NC(=O)OCc1ccccc1)C(=O)Oc1cc2oc(=O)cc(-c3ccccc3)c2cc1Cl` (stereo not given) the figure was 103%; with `Fc1cccc(Cl)c1/C=N/Nc1c(Cl)cncc1Cl`, 104%; with `Cc1c(Cl)cccc1NC(=O)CSc1nc2ncc(Cl)cc2[nH]1`, 98.7%.
For the compound `COc1ccc2c(c1)c(C(C)=O)c(C)n2-c1ccc(C(C)=O)cc1`, the inhibition was determined as 101%.
As for `C=C1C(=O)O[C@H]2C[C@H]1[C@@H](OC(C)=O)C/C(C)=C/CC/C(C)=C\CC[C@]2(C)O`, the inhibition was 97.5%.
As for `Nc1nccc(SCc2ccc(Cl)cc2Cl)n1`, the inhibition is 74.1%.
In the case of `CC(=O)c1ccc(NC(=O)Nc2ccc3c(c2)N(C)C(=O)CS3)cc1`, the inhibition is 106% [at 19.8 µM].
For `COc1ccc(-c2cc(=O)oc3cc(OC(=O)C4CCCCC4)c(Cl)cc23)cc1`, the inhibition is 102%.
In the case of `COc1ccc(-c2[nH]ncc2-c2ccc3c(c2)OCCO3)c(O)c1`, the inhibition was determined as 114%.
In the case of `CCCCCc1cc(O)c2c(C)cc(=O)oc2c1`, the inhibition is 99.4%.
Regarding `CCCCCCCCCc1nc2sc3c(c2c(=O)n1NC(=O)c1ccc([N+](=O)[O-])cc1)CC(C)(C)OC3`, the inhibition was 115%.
Take `CCNC(=O)C1(C)CCCN(Cc2ccc(-c3ccccc3)o2)C1` (stereo not given): the inhibition is 74.8%.
